Screens as filed in PubChem BioAssay.
PLCb3 inh – PLC-beta3 (human) inhibition, primary screen. Q01970. Purified PLC-beta3, fluorogenic substrate, fluorescence. inhibition, % at 12.2 µM. 370,000 compounds, 0.18% hits; in the data active = inhibition above about 11%;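 also: 0% = median of compound wells on plate and 100% = full blocker control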
proKLK7 act – proKLK7 (human) activation, primary screen; P49862; purified proKLK7, EDANS-DABCYL substrate fluorescence; 100% is mature enzyme control, 0% vehicle; activation, % at 7 µM; 370,000 compounds, 0.9% hits; AID 652039;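 active = activation above the mean of all tested compounds plus 3 SD, computed per campaign excluding outliers beyond control limits, cut at about 13% in these data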
ADAM10 inh – inhibits human ADAM10; O14672; recombinant ADAM10, EDANS/DABCYL FRET peptide cleavage, 3 h; inhibition, % at 7 µM; 370,000 compounds, 0.62% hits; AID 720582;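 active = inhibition above a per-campaign cutoff equal to the mean of compounds falling between control-based bounds plus 3 SD, cut at about 20% in these data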;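 also: 0% = DMSO wells while the 100% control is not disclosed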
ADAM17 inh – inhibitors of human ADAM17. recombinant ADAM17, EDANS/DABCYL FRET peptide cleavage. P78536. AID 720648. 370,000 compounds, 0.83% hits. inhibition, % at 6.95 µM;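 active = inhibition above the mean of compounds lying between control limits plus 3 SD, set per campaign, cut at about 8.5% in these data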;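 also: 0% = DMSO-only wells as the low control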
PLC-gamma1 inh – blocks human PLC-gamma1 enzyme activity; P19174; purified PLC-gamma1, fluorogenic substrate, fluorescence; inhibition, % at 12.2 µM; 370,000 compounds, 0.84% hits; AID 720700; in the data active = inhibition above about 9.5%
ADAM10 confirm – human ADAM10 inhibition, confirmation; shares compounds with ADAM10 inh; 2,100 compounds, 1% hits; AID 743208; ADAM10 QFRET peptide cleavage, EDANS fluorescence; inhibition, % at 6.95 µM;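 active = inhibition above about 20% chosen separately for each screening run, limit read from the data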;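 also: 0% = DMSO wells and 100% = marimastat wells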
ADAM17 ctr – ADAM17 inhibition, counter-screen for ADAM10 exosite hits; AID 743214; ADAM17 QFRET peptide cleavage, EDANS fluorescence; 2,100 compounds, 0.5% hits; inhibition, % at 6.95 µM; shares compounds with ADAM10 inh;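 active = mean triplicate inhibition above the solvent-only control wells' mean plus 3 SD, cut at about 12% in these data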;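 also: 0% = DMSO wells and 100% = marimastat wells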
ADAM10 ctr – ADAM10 inhibition, counter-screen for ADAM17 exosite hits; inhibition, % at 6.95 µM; AID 743256; recombinant ADAM10, EDANS/DABCYL FRET peptide cleavage, 3 h; shares compounds with ADAM17 inh; 2,900 compounds, 47% hits;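 active = mean inhibition over the triplicate runs exceeds the activity threshold set in the earlier primary screen, cut at about 20% in these data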;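 also: 0% = DMSO wells and 100% = marimastat wells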
ADAM17 confirm – human ADAM17 inhibition, confirmation. AID 743257. inhibition, % at 6.95 µM. 2,900 compounds, 65% hits. shares compounds with ADAM17 inh. recombinant ADAM17, EDANS/DABCYL QFRET peptide cleavage;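 active = mean inhibition across replicates above the hit cutoff set in the primary screen, cut at about 8.5% in these data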;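 also: 0% = DMSO wells and 100% = marimastat wells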
Numbers without * were called inactive; i = inactive; . = no result given; ! = not active in a repeat. Sampled rows, rich in hits. Any-hit rate of the full collection: about 2.9%.

SMILES | PLCb3 inh | proKLK7 act | ADAM10 inh | ADAM17 inh | PLC-gamma1 inh | ADAM10 confirm | ADAM17 ctr | ADAM10 ctr | ADAM17 confirm
CCN(CC)C(=O)CC[C@@H]1CC[C@]2(CCCN(C(=O)c3ccco3)C2)O1 | 3 | -1 | -8 | -4 | -3 | . | . | . | .
COc1cc(OC)cc(C(=O)NCC(=O)OCC(=O)Nc2ccc(C)c(S(=O)(=O)N3CCOCC3)c2)c1 | -7 | 0 | 0 | -1 | 0 | . | . | . | .
COCCN=c1scc(-c2cc(OC)ccc2OC)n1/N=C/c1c[nH]c2ccccc12 | -1 | 1 | 20* | 11* | -2 | 17 | 7 | 16 | 12*
O=C(CSc1nnc(-c2cccs2)n1Cc1ccco1)Nc1ccc(Oc2ccccc2)cc1 | -2 | 1 | 21* | 8.7* | -1 | 13 | 5 | 28* | 14*
C=CCC[C@@H](Cc1ccc(F)cc1)C(=O)OC[C@@H]1CCCN1C(=O)[C@H](CC=C)CC(=O)N[C@H](CO)Cc1ccccc1 | -11 | 1 | 27* | 9.4* | 5 | 0 | 0 | 28* | 12*
COc1ccc(C(=O)NC(=S)NNC(=O)[C@H]2C[C@@H]2c2ccccc2)cc1OC | -1 | 0 | 32* | 11* | 0 | 3 | 3 | -18 | -1
O=S(=O)(NC1c2cccc3cccc(c23)C1Sc1ncccn1)c1ccc(Cl)cc1 (stereo not drawn) | -2 | 0 | 25* | 9.7* | 2 | 7 | 4 | 28* | 14*
Cc1cc(C(=O)COC(=O)c2ccc(O)cc2)c(C)n1CC1COc2ccccc2O1 (stereo not drawn) | -5 | 0 | 26* | 20* | 5 | 7 | 3 | 13 | 8
C/C=C/C=C/C(=O)c1cc(C)c(OC(=O)CNC(=O)OC(C)(C)C)c(C)c1O | -17 | 2 | -25 | -5 | -12 | . | . | . | .
COC(=O)c1cc(NS(=O)(=O)c2ccc(N3CCC(C)CC3)c([N+](=O)[O-])c2)cc(C(=O)OC)c1 | 5 | 0 | 28* | 13* | 9 | 5 | 3 | 26* | 17*
O=S(=O)(/N=C(/Nc1ccc(Cl)c(S(=O)(=O)Nc2ccccc2Cl)c1)c1ccc(F)cc1)c1ccccc1 | 3 | 0 | 22*! | 12*! | 5 | 7 | 2 | 36* | 18*
O=C(NCc1cn(-c2ccccc2)nc1-c1ccccc1)c1cc([N+](=O)[O-])cc([N+](=O)[O-])c1 | 3 | 0 | 9 | -2 | 1 | . | . | . | .
COCCCNC(=O)C[C@H]1C[C@@]2(C(=O)OC)C(=C[C@H](C(C)(C)C)O[C@@H]2C)N(Cc2ccco2)C1=O | 0 | 0 | -2 | -3 | -3 | . | . | . | .
CC(=O)Nc1cc(-c2ccccc2N(C)C)cn2c(-c3ccccc3)cnc12 | -126 | 1 | -75 | -20 | -98 | . | . | . | .
COc1ccc(NC(=O)C2CCCN(S(=O)(=O)c3ccc(C)cc3)C2)cc1OC (stereo not drawn) | -1 | 0 | -11 | -7 | 2 | . | . | . | .
Cc1ccc(S(=O)(=O)Nc2ccc(NC(=O)Nc3ccc(F)cc3F)cc2)cc1 | 2 | 0 | 20* | 8 | 3 | 4 | 1 | . | .
Cc1cccc(NC(=O)c2cc3c(s2)-c2c(C)cccc2OC3)n1 | -78 | -17 | -104 | -32 | -48 | . | . | . | .
Cc1ccccc1-c1cnc(C(O)c2cccc(C)c2C)[nH]1 (stereo not drawn) | 2 | 0 | -1 | 1 | 4 | . | . | . | .
COc1ccc(-c2cn3cccnc3n2)cc1NC(=O)c1ccc(Br)o1 | i | -12 | i | -199 | -477 | . | . | . | .
C=CCN1C(=O)[C@@H](CC(=O)N2CCC(c3ccccc3)CC2)[C@]2(C(=O)OCC)CCCCC/C=C/12 | 2 | 0 | 2 | 2 | 1 | . | . | . | .
Cc1ccc(NC(=O)c2c(C(F)(F)F)nn(C)c2SCc2cccc(C(F)(F)F)c2)cc1C | 8 | 0 | 37* | 14* | 2 | 7 | 2 | 45* | 25*
Cn1cc([N+](=O)[O-])c(C(=O)NNC(=O)c2ccc([N+](=O)[O-])cc2)n1 | 10 | -1 | 5 | 8.8* | 5 | . | . | 8 | 9
NC(=O)C1CCN(c2ncccc2[N+](=O)[O-])CC1 | -5 | 1 | 2 | -4 | 1 | . | . | . | .
NC(=O)C1=C[C@H](C2CCCCC2)C[C@H](OCc2ccc(CO)cc2)O1 | -1 | 0 | 20* | 8.9* | 4 | -2 | 0 | -4 | 4
O=S(=O)(NC1CCCCC1Sc1ncccn1)c1ccc(Cl)cc1 (stereo not drawn) | 3 | 0 | -3 | 1 | -3 | . | . | . | .
SMILES | PLCb3 inh | proKLK7 act | ADAM10 inh | ADAM17 inh | PLC-gamma1 inh | ADAM10 confirm | ADAM17 ctr | ADAM10 ctr | ADAM17 confirm
O=C1OCCN1C(=O)[C@H]1[C@H](c2ccc([N+](=O)[O-])cc2)C(c2cccc(Cl)c2)=NN1c1ccccc1 | -9 | -1 | 42* | 17* | 2 | 13 | 5 | . | .
Cc1ccc(-c2ccc(CN3C(CC(C)C)C(=O)N(Cc4cn(CCC5OCCO5)nn4)CCS3(=O)=O)cc2)cc1 (stereo not drawn) | 1 | 0 | 26* | 9.8* | 0 | 6 | 3 | 26* | 23*
O=[N+]([O-])c1cccnc1N1CCC(c2cc(-c3ccc(Cl)cc3Cl)n[nH]2)CC1 | 5 | 0 | 30* | 11* | 1 | 8 | 2 | 31* | 17*
CN(C)c1ccc(NS(=O)(=O)c2cccc(Cl)c2)cc1 | -1 | 0 | 3 | -3 | 0 | . | . | . | .
CC(C)(C)c1ccc(C#C[C@@H]2C=C[C@@H](O)[C@@H](CO)O2)cc1 | 3 | 1 | -1 | -3 | 1 | . | . | . | .
O=C(CSc1nnc(COc2ccccc2)n1-c1ccc(Cl)cc1)Nc1ccccc1-c1ccccc1 | 8 | 1 | 28* | 13* | 7 | 6 | 2 | 19 | 14*
O=C1C[C@H](C(=O)Nc2ccc(Cl)cc2)[C@@H](c2ccccc2)O1 | 1 | 0 | -1 | 0 | 1 | . | . | . | .
CCCCC[C@H](C)N1C[C@@H](COCc2ccccc2)Oc2cc(N3CC[C@H](O)C3)ccc2S1(=O)=O | -2 | 1 | 21* | 13* | -2 | 11 | 4 | 30* | 21*
O=S(=O)(Nc1cccc(-c2ccc(N3CCCCCC3)nn2)c1)c1ccc(C(F)(F)F)cc1 | -18 | 0 | 24* | 7 | -9 | 6 | 3 | . | .
COC(=O)C1(C(=O)OC)c2ccccc2N(S(=O)(=O)c2ccc(C)cc2)C1CC(C)=O (stereo not drawn) | 0 | 0 | -14 | -2 | 1 | . | . | . | .
CSc1ccccc1OCc1cc(C(=O)N2CCN(c3ccccc3)CC2C)no1 (stereo not drawn) | -8 | -1 | 2 | 4 | 1 | . | . | . | .
CNC(=O)CCc1nc(-c2ccc(C(C)C)cc2)no1 | 1 | . | -4 | -3 | 1 | . | . | . | .
